SMILES strings stand for the structures. The whole screen tested about 320,000 compounds, of which about 1,300 (0.41%) were called active. Inconclusive results (about 3%) are left out. The rule behind the calls is not given here. These entries were drawn from the full list. Potency and affinity values are given separately.

The assay in a line: growth inhibition of non-replicating M. tuberculosis (AID 488890).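 Note: plate controls were DMSO cells for no effect and high antibiotic wells for full effect.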 The conditions noted are these: Mycobacterium tuberculosis non-replicating, at 25 µM, stronger effect = higher value.
A word on the inhibition: it is the change of the read-out against control, counted positive when it falls. On to `COc1ccc(CCNC(=O)c2ccc(S(=O)(=O)N(C)c3ccccc3)cc2)cc1OC`, for which the inhibition was -1.9%. With `O=C(CC1CCCC1)Nc1cc(C(F)(F)F)ccc1-n1cncn1`, the inhibition came out at 12.3%. The result for `c1ccc(Nc2ccccn2)nc1` reads 3.72%; that for `c1ccc(Nc2ccccc2Nc2ccccn2)nc1`, 0.46%. As to `O=C(NCc1cccnc1)c1ccc([N+](=O)[O-])o1`, the inhibition was 62.8%. The value for `Cc1cccc(NC(=O)c2ccco2)c1C` was -14.2%. The value for `Cc1cccc(NC(=O)COC(=O)c2ccc([N+](=O)[O-])o2)c1C` was 61.9%; that for `Cc1ccccc1Cn1nnc(C(=O)Nc2cccc(C)c2C)c1N` was 26%; that for `COc1cc(NC(=O)c2ccc([N+](=O)[O-])o2)ccc1NC(=O)c1ccco1` was 66.5%. The value for `Cc1ccc(CNC(=O)c2ccc(Br)o2)cc1` was 71.9%; that for `COc1ccccc1NC(=O)c1ccc(-c2ccccc2[N+](=O)[O-])o1` was 25%.

For the compound `Cc1cccc(NC(=O)c2cccc(Cn3cc(Br)c([N+](=O)[O-])n3)c2)c1C`, the inhibition is -0.16%. With `O=C(NCc1ccccc1)c1cc[n+](Cc2ccccc2)cc1`, the inhibition is -1.18%.

As for `Cc1ccc(C(C)(C)NC(=O)C2CCC(=O)N(C3CCCCCC3)C2)cc1` (stereo unspecified), the inhibition came to 8.48%. Take `Cc1ccccc1CC(=O)N1CCN(S(=O)(=O)c2cccs2)CC1`: the inhibition was -18.2%. With `O=C(Cc1ccccc1)NC(c1ccco1)c1c(O)ccc2ccccc12` (stereo unspecified), the inhibition worked out at 11.6%. As to `O=C(NCc1ccccc1)C1=C[C@@H](c2csc3ccccc23)C[C@@H](OCCCCO)O1`, the inhibition was -6.19%. Consider `NC(=O)c1cc(S(=O)(=O)N2CC=C(c3ccccc3)CC2)cs1`, for which the inhibition is -1.59%.

As for `N#CCc1ccc(NC(=O)CSc2nnc(C3CC3)n2C2CC2)cc1`, the inhibition was -7.07%. For `CC(=O)OCC(=O)Nc1ccc(SC(F)F)cc1`, the inhibition was -17.3%. Take `COc1ccc(CNC(=O)N2CCN(c3cccc(C)c3C)CC2)cc1OC`: the inhibition was 47.1%. The result for `Cc1ccc2nc(-c3ccncc3)cc(C(=O)N3CCC4(CC3)OCCO4)c2c1` reads 8.38%; that for `O=C(CSc1ncn(-c2ccccc2)n1)Nc1nccs1`, 12.5%; that for `Cc1cc(OC2CCCCC2)nc(-c2ccccc2O)n1`, 0.01%. For `C=C1CCC[C@]2(C)C[C@H]3OC(=O)C(CNC(CC)CO)[C@H]3CC12` (stereo partly specified), the inhibition stood at 34.3%. On to `O=C(Nc1nccs1)c1ccc(N2C(=O)C3CCCCC3C2=O)cc1` (stereo unspecified), for which the inhibition worked out at 6.17%. The value for `Cc1ccc(C(=O)Nc2cccc3ccccc23)o1` was 26.4%; that for `Cc1cc(C)nc(NC(=O)c2ccc([N+](=O)[O-])o2)n1` was 70.5%; that for `O=C(Nc1ccc(Cc2ccncc2)cc1)c1ccc(Br)o1` was -2.73%. `O=C(COC(=O)c1ccc([N+](=O)[O-])o1)Nc1cccc2ccccc12`: the inhibition came out at 71.3%. For the compound `Cc1c([N+](=O)[O-])cc(C(=O)Nc2ccc(Cc3ccncc3)cc2)cc1[N+](=O)[O-]`, the inhibition was found to be 59.9%. In the case of `O=C(Nc1cccc(NC(=O)c2ccccc2Cl)c1)c1ccc([N+](=O)[O-])o1`, the inhibition was 8.06%. Take `O=C(NC12CC3CC(CC(C3)C1)C2)c1ccc([N+](=O)[O-])cc1`: the inhibition was 74.3%. With `O=C(NC12CC3CC(CC(C3)C1)C2)c1ccc(-c2ccc(Cl)cc2)o1`, the inhibition is 64.3%. For `O=C(NCCCN1CCN(CCCNC(=O)c2cccc(Cl)c2)CC1)c1cccc(Cl)c1`, the inhibition turned out to be 43.3%. Turning to `CCOc1ccc(NC(=O)CN(C)C(=O)c2ccc(C)o2)cc1OCC`, the inhibition was -1.16%. Turning to `Cc1ccc(-c2cc(C(=O)Nc3cccnc3)[nH]n2)c(O)c1C`, the inhibition turned out to be 3.48%. As to `CC(C)NC(=O)CCn1nc(-c2ccc(Cl)cc2)c2ccccc2c1=O`, the inhibition was 10%.

Take `FC(F)(F)c1cc(-c2ccco2)nc(N2CCN(c3ccccc3)CC2)n1`: the inhibition is -1.1%.

For the compound `O=C(CCNC(=O)c1ccc(Br)cc1)NCc1ccco1`, the inhibition worked out at 6.14%.

With `CC(=O)c1cccc(S(=O)(=O)NCCC(=O)O)c1`, the inhibition is -0.2%. Consider `CN1CCN(c2ccccc2NC(=O)c2ccc([N+](=O)[O-])o2)CC1`, for which the inhibition came to 44.3%. The result for `Cc1cc(C)c2nc(NC(=O)c3ccc([N+](=O)[O-])o3)sc2c1` reads 62.3%.

`O=C(Nc1ccccc1N1CCOCC1)c1ccc([N+](=O)[O-])o1`: the inhibition was 67.3%. Regarding `NS(=O)(=O)c1ccc(O)c(NC(=O)c2ccc([N+](=O)[O-])o2)c1`, the inhibition is 76.7%. Consider `CCn1ncc(Br)c1C(=O)Nc1cc(C)cc(C)c1`, for which the inhibition is -11%. Turning to `C=C1CCC2[C@](C)(CO)[C@H](O)CC[C@@]2(C)[C@@H]1/C=C/C1=CCOC1=O` (stereo partly specified), the inhibition was -9.71%. In the case of `CC(C)c1ccc(C(C(=O)NC2CCCC2)N(C(=O)CNC(=O)c2ccco2)c2cccnc2)cc1` (stereo unspecified), the inhibition was -5.98%. Turning to `O=C(NS(=O)(=O)Nc1ccccc1)C1=C(N2CCCC2)COC1=O`, the inhibition was found to be 12.7%. For `CCOC(=O)N1CCN(C(=O)CSc2nc3c([nH]c4ccccc43)c(=O)n2CCOC)CC1`, the inhibition was -12.8%. For the compound `COC(=O)c1nn(-c2cccc(C)c2)c2nnc(Cc3ccc(C)cc3)c(=O)n12`, the inhibition is -0.72%.

In the case of `COc1ccc(NC(=O)N2CCCC2C(=O)NC2CCCC2)cc1` (stereo unspecified), the inhibition is -20.1%. The result for `COc1cccc2c1OCC(C(=O)O)C2` (stereo unspecified) reads -4.89%. For the compound `COc1ccccc1N1CCN(C(=O)C2CC=CCC2C(=O)O)CC1` (stereo unspecified), the inhibition was -0.47%. With `CCOC(=O)C1CCN(C(=O)c2ccc3c(=O)n4c(nc3c2)CCCCC4)CC1`, the inhibition is -14.7%. Consider `O=Nc1c(-c2ccccc2)[nH]n(-c2ccccc2)c1=O`, for which the inhibition was found to be 63%.

For the compound `Cn1nc(-c2ccccc2)c(/C=N/O)c1Cl`, the inhibition was -12.1%. The value for `Cc1sc2ncnc(N3CCCCC3C)c2c1C` (stereo unspecified) was 32.6%. Consider `CCOc1ccc(S(=O)(=O)N2CCCC(C(=O)NCc3ccccc3)C2)cc1` (stereo unspecified), for which the inhibition is -11.6%. Take `CN(C)C=NC(=O)c1cn(-c2ccc(F)cc2)c(=O)c2ccccc12`: the inhibition is -9.03%. The result for `O=C(N/N=C/C=C/c1ccco1)c1cnccn1` reads -12.5%. Take `O=C(N/N=C/C=C\c1ccccc1[N+](=O)[O-])c1cccnc1`: the inhibition is -10.7%. The value for `O=C(N/N=C/C=C\c1ccccc1)c1cnccn1` was 11.4%; that for `O=C(N/N=C/C=C/c1ccccc1[N+](=O)[O-])c1cccnc1` was -8%; that for `COc1ccccc1/C=C/C=N/NC(=O)c1ccccn1` was 70.9%. With `COc1ccccc1/C=C/C=N/NC(=O)c1cnccn1`, the inhibition is 5.21%. For the compound `O=C(N/N=C/C=C/c1ccccc1)c1cnccn1`, the inhibition was 15.9%. The value for `O=C(N/N=C/c1ccco1)c1ccncc1` was 54.4%; that for `COc1ccc(CNC(=O)c2ccc[nH]2)cc1` was 34.3%; that for `CC(=O)N1CCN(c2ccc(NC(=O)c3ccc4c(c3)OCCO4)cc2Cl)CC1` was 27.7%. In the case of `Cc1cccc(OCC(=O)OC(C)C(=O)Nc2ccc(S(=O)(=O)N3CCCCC3)cc2)c1` (stereo unspecified), the inhibition turned out to be 17.6%. Consider `C=C(C)CSc1nnc(-c2cc(OC)c(OC)c(OC)c2)n1N`, for which the inhibition was -11%. Consider `COc1ccc(C2=NN(C(=O)CN3CCCC3)C(c3ccc(OC)cc3)C2)cc1` (stereo unspecified), for which the inhibition is -5.46%. Turning to `Cn1cc(C(=O)N/N=C/C=C/c2ccccc2)ccc1=O`, the inhibition is -14.3%.

As for `Cc1ccccc1N=C/C=C1/C=C(c2ccccc2)OC(C)(C)O1`, the inhibition was determined as 32.8%. The result for `O=C(N/N=C/C=C/c1ccccc1)c1ccc(Br)cc1` reads -16.8%; that for `C/C=C/C=N\NC(=O)c1ccncc1`, 57.5%.

For the compound `O=C(N/N=C/c1ccncc1)c1ccccc1`, the inhibition came out at 67.6%. The value for `CC1(C)OC(c2ccccc2)=C/C(=C/C=Nc2ccccc2)O1` was 14.4%; that for `O=C(O)CC/C(=N\NC(=O)c1ccncc1)c1ccccc1` was 37.3%; that for `C/C(=N/NC(=O)c1ccncc1)c1ccccc1` was 49.1%. The result for `CCCOc1ccc(Cc2c(O)nc(SC)[nH]c2=O)cc1` reads 8.21%; that for `CCC1(c2ccccc2)NC(=O)N(CC(=O)NC2CCCCCC2)C1=O` (stereo unspecified), 15.6%; that for `CCOC(=O)c1nn(-c2ccc(Cl)cc2C)ccc1=O`, -14.1%. The value for `Cc1c(C(=O)N(C)C)c2cc(Cl)ccc2n1O` was 8.07%. As for `Cc1ccccc1NC(=O)OCc1ccccc1`, the inhibition came out at 71.6%. On to `COc1ccc(C(=O)COC(=O)c2ccc(-n3cnnn3)cc2)c(OC)c1`, for which the inhibition was -4.6%. The result for `COc1cccc(C(=O)Nc2ccccc2F)c1` reads -15.1%.

Take `O=C(COC(=O)/C=C/c1ccco1)NCc1ccc(Cl)cc1`: the inhibition turned out to be 44.8%. On to `COc1ccccc1C(=O)OCCN=C1NS(=O)(=O)c2ccccc21`, for which the inhibition was determined as 3.36%. `CC(/C=N/NC(=O)c1ccncc1)=C\c1ccccc1`: the inhibition was 56.6%. For `O=C(N/N=C/C(Br)=C/c1ccccc1)c1cccnc1`, the inhibition was 56.4%. Regarding `CCOc1ccc(-c2nnc(-c3ccccc3)o2)cc1`, the inhibition came to 78.4%. The value for `O=[N+]([O-])c1ccc(C=Nc2cccc3ccccc23)s1` was 68.5%; that for `Cc1ccc2nc(-c3ccccc3)oc(=O)c2c1` was 76.6%; that for `COc1ccc(-c2csc3nc(-c4ccc(C)cc4)oc(=O)c23)cc1OC` was 2%. The value for `O=c1oc(-c2cccc([N+](=O)[O-])c2)nc2ccccc12` was 67.8%; that for `COc1ccc(-n2c(/C=C/c3ccc(O)cc3)nc3ccccc3c2=O)cc1` was 20.1%; that for `CCOc1ccc(-c2cc(C(=O)O)c3ccccc3n2)cc1` was 0.34%.

`COc1ccc(/C=C/c2cc(C(=O)O)c3ccccc3n2)cc1`: the inhibition is 3.28%. With `O=S(=O)(Cc1ccccc1)N1CCCc2ccccc21`, the inhibition was determined as 28.1%. Turning to `Cc1[nH]c2ccc(C(=O)NCCCN(C)C3CCCCC3)cc2c1C`, the inhibition came to 7.44%. `Cc1sc2nc(SCC(=O)NCCOCCO)n(C)c(=O)c2c1C`: the inhibition is -0.17%.

Consider `Cc1ccc(C(=O)NCC(=O)OCn2nnc3ccccc3c2=O)cc1`, for which the inhibition is 4.09%. `Cc1nn(Cc2ccccc2)c2c1C(c1ccc(Cl)cc1)C(C#N)=C(N)O2` (stereo unspecified): the inhibition is 11.4%. The value for `COC(=O)c1sccc1NC(=O)c1c(-c2ccccc2)noc1C` was 27.9%; that for `CC1CC(=O)Nc2ccccc2N1C(=O)CN1CCN(C=O)CC1` (stereo unspecified) was 4.41%. The result for `c1ccc(C2C3=C(Nc4ncnn42)c2ccccc2CCC3)cc1` (stereo unspecified) reads 9.65%; that for `CCCC(=O)C1=C(O)C(C(=O)OC)C(C)(C)CC1=NC(C)C` (stereo unspecified), -5.24%.

As to `CC(C)(C)c1ccc(-n2ncc3c2CCCC3NC(=O)CCN2CCCO2)cc1` (stereo unspecified), the inhibition was 19.6%. For the compound `COc1cc(OC)cc(-c2cc3ccccc3c(=O)o2)c1`, the inhibition came out at 9.55%. Turning to `O=c1oc(-c2ccco2)nc2ccccc12`, the inhibition came to 28.8%.

In the case of `Cc1c2cnn(CC(=O)Nc3c(F)c(F)cc(F)c3F)c(=O)c2c(C)n1Cc1ccccc1F`, the inhibition came out at 0.29%.

`CN(C)C(CNC(=O)CCOc1ccccc1)c1ccco1` (stereo unspecified): the inhibition came out at 13.7%. For `Cc1cc(=O)[nH]c(SC/C=C/c2ccccc2)n1`, the inhibition came out at 69.8%. Take `Fc1ccccc1CSc1nc2ncccc2[nH]1`: the inhibition worked out at 23.3%.
